Laboratory results as given in the supplement of paper PMC6555819.

Tests used:
Experiment in all cases: PBM binding z-score (relative to random genomic background probes); higher = stronger binding; sequences stand for … in GC…GCGATTGACAGCGTAGAATGAAGG
[1] = tested on: FXR:RXRa (NR concentration 270 nM, RXRa partner concentration 90 nM)
Method in brief: (§1)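 Binding buffer was PBS pH 7.4 with 2% milk, 0.02% Triton X-100, 1 mM DTT, 0.2 mg/mL BSA and 0.4 mg/ml salmon testes DNA. In it, ligand-free nuclear receptor dimers were incubated 1 h on custom Agilent 4×180K protein-binding microarrays carrying double-stranded probes. Antibodies against each partner (one per run) detected binding, and z-scores were calculated against random background probes after regression normalization of scanned fluorescence.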

[2] = tested on: LXRa:RXRa (NR concentration 270 nM, RXRa partner concentration 90 nM)
Method in brief: as §1

[3] = tested on: LXRa homodimer (NR concentration 270 nM)
Method in brief: as §1

[4] = tested on: LXRb:RXRa (NR concentration 270 nM, RXRa partner concentration 90 nM)
Method in brief: as §1

[5] = tested on: LXRb homodimer (NR concentration 270 nM)
Method in brief: as §1

[6] = tested on: PPARa:RXRa (NR concentration 270 nM, RXRa partner concentration 90 nM)
Method in brief: as §1

[7] = tested on: PPARg:RXRa (NR concentration 180 nM, RXRa partner concentration 90 nM)
Method in brief: as §1

[8] = tested on: PPARg:RXRa 270nM:90nM, anti-RXR (NR concentration 270 nM, RXRa partner concentration 90 nM)
Method in brief: as §1

[9] = tested on: PPARg:RXRa 30nM:10nM, anti-RXR (NR concentration 30 nM, RXRa partner concentration 10 nM)
Method in brief: as §1

[10] = tested on: PPARg:RXRa 90nM:30nM, anti-RXR (NR concentration 90 nM, RXRa partner concentration 30 nM)
Method in brief: as §1

[11] = tested on: PPARg:RXRa DBDmut IVT, anti-RXR (DBD mutation: RXRa K156A/R161A, NR concentration 270 nM, RXRa partner concentration 90 nM)
Method in brief: as §1

[12] = tested on: PPARg:RXRa IVT, anti-PPARg (NR concentration 270 nM, RXRa partner concentration 90 nM)
Method in brief: as §1

[13] = tested on: PPARg DBDmut:RXRa IVT, anti-PPARg (DBD mutation: PPARg1 K132A/R137A, NR concentration 270 nM, RXRa partner concentration 90 nM)
Method in brief: as §1

[14] = tested on: PPARg DBDmut IVT, anti-PPARg (DBD mutation: PPARg1 K132A/R137A, NR concentration 270 nM)
Method in brief: as §1

[15] = tested on: PPARg homodimer (NR concentration 180 nM)
Method in brief: as §1

[16] = tested on: PXR:RXRa (NR concentration 270 nM, RXRa partner concentration 90 nM)
Method in brief: as §1

[17] = tested on: PXR homodimer (NR concentration 270 nM)
Method in brief: as §1

[18] = tested on: RARa:RXR (NR concentration 270 nM, RXRa partner concentration 90 nM)
Method in brief: as §1

[19] = tested on: RARa homodimer (NR concentration 270 nM)
Method in brief: as §1

[20] = tested on: RARb:RXRa (NR concentration 270 nM, RXRa partner concentration 90 nM)
Method in brief: as §1

Sequence | PBM binding z-score [1] | PBM binding z-score [2] | PBM binding z-score [3] | PBM binding z-score [4] | PBM binding z-score [5] | PBM binding z-score [6] | PBM binding z-score [7] | PBM binding z-score [8] | PBM binding z-score [9] | PBM binding z-score [10] | PBM binding z-score [11] | PBM binding z-score [12] | PBM binding z-score [13] | PBM binding z-score [14] | PBM binding z-score [15] | PBM binding z-score [16] | PBM binding z-score [17] | PBM binding z-score [18] | PBM binding z-score [19] | PBM binding z-score [20]
CCGACAGGGGCAAGGTTACCATAACGCACAGCCA | 0.485 | 0.975 | -0.0477 | 0.737 | -0.848 | 1.49 | 1.32 | 0.765 | 0.0629 | 0.378 | -0.0279 | 0.0813 | -0.56 | -0.66 | 0.577 | 0.585 | 0.0826 | 1.26 | 0.048 | 2.1
AGTCACAGTTCACTAGGTAACGTAAGATTCAGCT | 0.936 | 1.66 | 0.659 | 1.19 | 0.166 | 2.84 | 2.96 | 3.17 | 1.06 | 2.12 | 2.42 | 3.71 | 1.36 | 0.988 | 1.05 | 1.35 | 0.619 | 1.25 | 0.737 | 2.31
TCTTGTAGATCAACAGGAGGTTAAGAAAGATCGA | 0.227 | 1.19 | 0.133 | 0.709 | -0.3 | 1.22 | -0.0134 | 1.2 | 2.19 | 1.56 | 1.3 | 0.568 | 0.392 | 0.445 | 0.0227 | 0.753 | -0.259 | 0.995 | -0.178 | 0.617
AGAATGAGGTTAAGATCAGGGGAACAGAATACAT | 2.39 | 1.58 | 0.0516 | 1.98 | 0.284 | 3.55 | 2.33 | 2.48 | 0.75 | 1.88 | 3.34 | 2.63 | 1.57 | 0.78 | 1.05 | 1.43 | 0.765 | 2.02 | 0.798 | 1.95
CAGCCTAGGTCCGGGCCAGTATAGGAGGAACGTT | -0.987 | -1.11 | -0.834 | -1.41 | -1.47 | -1.78 | -0.191 | -0.878 | -0.996 | -1.2 | -1.2 | -1.1 | -2.15 | -1.84 | -1.61 | -1.01 | -0.992 | -1.12 | -1.43 | -0.671
ATATGTAGGTTAAATCCGGGTCATTCAGGCTATG | 2.83 | 5.17 | 3.32 | 3.47 | 1.09 | 4.96 | 5.84 | 5.44 | 2.91 | 4.84 | 7.28 | 7.3 | 2.58 | 2.7 | 2.38 | 4.32 | 1.9 | 4.3 | 0.415 | 2.51
TTACCAAGCTGAAGGTCGTTGATCCCTCTGTAGA | 1.61 | 1.68 | -0.245 | 1.04 | -0.907 | 1.03 | 0.527 | 2.36 | 0.492 | 1.8 | -0.256 | -0.224 | -1.71 | -1.67 | -0.217 | 1 | -0.159 | 0.87 | -1.08 | 0.656
GCTAGCAGGCCATTTGGGTCACTCATTGACGGGC | 0.033 | -0.0107 | -0.528 | -0.128 | -0.903 | 1 | 0.357 | 0.27 | -0.512 | -0.18 | 1.91 | 1.84 | -1.26 | -0.505 | -0.295 | 0.252 | -0.137 | 0.652 | -0.74 | 1.26
CGAACTAGGTCATCCAGGACAGGGAATACATTGA | 4.45 | 2.35 | 0.51 | 1.85 | 0.035 | 4.75 | 7.8 | 6.18 | 3.9 | 5.82 | 7.79 | 8.34 | 3.98 | 2.59 | 1.77 | 1.6 | 0.593 | 2.36 | 0.244 | 3.78
TCTTGTAGATCGAAGGTTAAGAAAGCCGAAGCCT | 0.669 | 0.667 | -0.334 | 0.511 | -0.593 | 2.25 | 3.11 | 5.23 | 4.1 | 5.26 | 1.1 | 1.32 | -0.629 | -0.226 | 0.155 | 0.143 | -0.658 | 0.948 | -0.208 | 0.667
AGTCAAAGTTAATCTAGGTAACGTAAGATATGCT | 0.59 | 0.213 | -0.267 | -0.245 | -0.44 | 1.29 | 1.78 | 1.41 | 0.619 | 0.829 | 2.39 | 4.39 | 1.49 | 1.19 | -0.261 | -0.201 | 0.136 | 0.155 | 0.301 | 0.39
CAAACTAGGTCAAGGTCAAAGCCGGTTTGTGCCA | 6.25 | 5.33 | 3.23 | 4.36 | 1.05 | 6.15 | 9.26 | 8.02 | 6.18 | 7.95 | 8.75 | 8.89 | 2.59 | 0.00542 | 2.93 | 4.89 | 1.4 | 4.84 | 0.855 | 5.2
ACTATTAGTTTAGACGAGGGCAACCGATAGGTTG | 0.453 | 0.483 | 0.356 | 0.275 | 0.368 | 0.386 | 0.651 | 0.246 | -0.0368 | -0.045 | 0.00795 | 0.402 | 0.0772 | 1.14 | 0.811 | 1.29 | 0.902 | 1.26 | 1.02 | 1.25
AGAACGAGGGCACGCTGACTTGATAGCAGAGTAG | 0.758 | 0.896 | -0.482 | 0.363 | -0.85 | 2.31 | 2.29 | 1.85 | 0.503 | 1.18 | 3.96 | 4.19 | 0.288 | 0.937 | -0.0871 | 0.461 | -0.269 | 0.898 | -0.516 | 2.44
